Assay outcomes from PubChem BioAssay.
MEKK3 PB1 HTS: raises or lowers MEK5 binding to the human MEKK3 PB1 domain | AID 1529 | bead-based flow cytometry, Alexa488-MEK5 binding to MEKK3; actives lie on both sides; 0 = blocked by unlabeled MEK5, 100 = vehicle | binding response (% of control), % at 10 µM | hit rate 1.4% among 290,000;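 active = binding response more than 3 SD above or below the average of its plate-row segment, actives on both sides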;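 also: Alexa488 bead fluorescence after subtracting the streptavidin-only scavenger bead signal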
MEKK2 mut-MEK5: signal of MEK5 binding to mutant human MEKK2 PB1 domain; bead flow cytometry, Alexa488-MEK5 binding to MEKK2 mutant; percent response, % at 10 µM; hit rate 0.35% among 290,000; in the data active = percent response above about 24%, passing the limit was not always enough
MEKK2wt PB1 HTS: raises or lowers MEK5 binding to wildtype human MEKK2 PB1 domain; Q9Y2U5; bead flow cytometry, Alexa488-MEK5 binding to MEKK2 WT; actives lie on both sides; binding response (% of control), % at 10 µM; hit rate 1.1% among 290,000; AID 1531; in the data active = binding response below about 67% or above about 130%
GRK2 aptamer HTS: inhibitors of human GRK2 displacing RNA aptamer; bead flow cytometry, FAM-aptamer displacement from GRK2; P25098; inhibition of aptamer binding, % at 10 µM; hit rate 0.59% among 330,000;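 active = inhibition of aptamer binding above 40%, roughly 3 SD of noise, on plates passing a quality check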;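 also: median bead fluorescence of bound FAM aptamer so fluorescent compounds give negative values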
B2AR ag: agonists of human beta-2 adrenergic receptor inducing internalization. Am2.2-beta2AR cells, FAP receptor internalization, flow cytometry. response, % (concentration not given with the values). hit rate 0.43% among 340,000. AID 504454;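 active = response above a set limit, near 3 SD of response in nonfluorescent compounds, cut at about 42% in these data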
Target sequence (P07550 whole entry, looked up): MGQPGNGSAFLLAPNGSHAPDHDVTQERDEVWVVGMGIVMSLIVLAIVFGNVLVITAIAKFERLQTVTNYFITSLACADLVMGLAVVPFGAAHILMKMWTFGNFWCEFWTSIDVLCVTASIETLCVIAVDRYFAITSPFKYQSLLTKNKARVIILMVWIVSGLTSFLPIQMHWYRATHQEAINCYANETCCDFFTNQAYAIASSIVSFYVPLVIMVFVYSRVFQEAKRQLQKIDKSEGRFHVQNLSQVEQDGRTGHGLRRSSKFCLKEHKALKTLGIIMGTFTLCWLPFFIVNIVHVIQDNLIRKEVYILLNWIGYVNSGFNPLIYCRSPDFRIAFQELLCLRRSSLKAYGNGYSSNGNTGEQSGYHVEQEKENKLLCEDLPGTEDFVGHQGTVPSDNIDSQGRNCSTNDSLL
MEKK2wt confirm: raises or lowers MEK5 binding to wildtype human MEKK2, retest; shares compounds with MEKK3 PB1 HTS; bead flow cytometry, Alexa488-MEK5 binding to MEKK2 WT; actives lie on both sides; binding response (% of control), % at 10 µM; hit rate 2.4% among 5,900; in the data active = binding response below about 16% or above about 210%; inactive = in between
MEKK2mut-MEK5: signal of MEK5 binding to mutant human MEKK2, retest | percent response, % at 10 µM | shares compounds with MEKK3 PB1 HTS | bead flow cytometry, Alexa488-MEK5 binding to MEKK2 mutant | hit rate 2% among 5,900; in the data active = percent response mostly above about 71%, no sharp cut-off; inactive = mostly below about 38%;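 also: higher means compound restores mutant binding toward wildtype level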
MEKK3-MEK5 inh: confirmation of inhibitors of MEK5 binding to human MEKK3 | shares compounds with MEKK3 PB1 HTS | bead flow cytometry, Alexa488-MEK5 binding to MEKK3; hits give low values | binding response (% of control), % at 10 µM | hit rate 1.8% among 5,900;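 active = binding response below 72% of control, or above a set upper limit, though filed actives all read lower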;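 also: lower values mean stronger disruption of MEK5 binding to MEKK3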
Each line names hits and unclear results; the compound was inactive in the other large screens (follow-up assays come after a bar, where shown); [ ] = dose if it differs, or a comment. This is a sample that favours compounds with a hit; in the whole collection about 2.9% have one here.

CC[C@]1(C(=O)OC)[C@H]2C(=O)N(Cc3ccccc3)C(=O)[C@H]2[C@H]2CN=C(SC)N21	none (no result: MEKK3 PB1 HTS, MEKK2 mut-MEK5, MEKK2wt PB1 HTS)
CN(C)CCCn1c(SCC(=O)Nc2nc(-c3cccc(Br)c3)cs2)nc2ccccc2c1=O	MEKK3 PB1 HTS 128, MEKK2 mut-MEK5 55, MEKK2wt PB1 HTS 265 | MEKK2wt confirm 272 | MEKK2mut-MEK5 166 | MEKK3-MEK5 inh inactive
CC(=O)c1ccc(OCCCC(=O)Nc2ccc(S(=O)(=O)N3CCOCC3)cc2)cc1	none (no result: MEKK3 PB1 HTS, MEKK2 mut-MEK5, MEKK2wt PB1 HTS)
COc1ccc(OC)c(CN2CCN(C(=O)c3ccc(NS(=O)(=O)c4cccc([N+](=O)[O-])c4)cc3)CC2)c1	none (no result: MEKK3 PB1 HTS, MEKK2 mut-MEK5, MEKK2wt PB1 HTS)
COc1c(NC=O)c2c(c([N+](=O)[O-])c1OC)C(=O)OC2	none (no result: MEKK3 PB1 HTS, MEKK2 mut-MEK5, MEKK2wt PB1 HTS, GRK2 aptamer HTS)
C#CCOCCOCCOCCNc1nc(N2CCN(C(=O)[C@H](C(C)C)n3cc(CCO)nn3)CC2)nc(N2CCN(C(=O)[C@H]([C@@H](C)CC)n3cc(CCC(=O)O)nn3)CC2)n1	none (no result: MEKK3 PB1 HTS, MEKK2 mut-MEK5, MEKK2wt PB1 HTS, GRK2 aptamer HTS)
C#CCOCCOCCOCCNc1nc(N2CCOCC2)nc(N2CCN(C(=O)CCCCCCCCCCNC(=O)[C@@H]([C@H](C)O)n3cc(C)nn3)CC2)n1	none (no result: MEKK3 PB1 HTS, MEKK2 mut-MEK5, MEKK2wt PB1 HTS)
CCOc1ccc(S(=O)(=O)N2CCC(C(=O)Nc3ccc(C)c(S(=O)(=O)N4CCOCC4)c3)CC2)cc1	none (no result: MEKK3 PB1 HTS, MEKK2 mut-MEK5, MEKK2wt PB1 HTS, GRK2 aptamer HTS)
Cc1cc(OC(=O)c2c(F)cc(F)cc2F)nc(C)n1	MEKK3 PB1 HTS 149 | MEKK2wt confirm inactive | MEKK2mut-MEK5 inactive | MEKK3-MEK5 inh inactive
Cc1cc(C(=O)c2ccc(Cl)cc2)c(NC(=O)CCl)s1	MEKK3 PB1 HTS 135.0 | MEKK2wt confirm inactive | MEKK2mut-MEK5 inactive | MEKK3-MEK5 inh inactive
CC(C)(C)c1cc[n+](/C(C(=S)NC2CC2)=C(/[O-])c2ccc(Cl)s2)cc1	MEKK3 PB1 HTS 81.0[inhibitor] | MEKK2wt confirm inactive | MEKK2mut-MEK5 inactive | MEKK3-MEK5 inh inactive
COc1cc(-c2nc3ccccc3s2)ccc1O	none
COc1ccc2nc(NC(=O)CN(C)S(=O)(=O)c3cccs3)sc2c1	MEKK3 PB1 HTS 1.0[inhibitor], MEKK2wt PB1 HTS -7.0[inhibitor] | MEKK2wt confirm inactive | MEKK2mut-MEK5 inactive | MEKK3-MEK5 inh inactive
C#CCOCCOCCOCCNc1nc(N2CCN(C(=O)[C@H](Cc3ccc(O)cc3)n3cc([C@@H](N)C(C)CC)nn3)CC2)nc(N2CCN(C(=O)[C@H](Cc3cc4ccccc4[nH]3)n3cc([C@@H](N)C(C)CC)nn3)CC2)n1 (some centres not stated)	MEKK2 mut-MEK5 59, MEKK2wt PB1 HTS 208, B2AR ag 58 | MEKK2wt confirm inactive | MEKK2mut-MEK5 inactive | MEKK3-MEK5 inh inactive
O=C(N[C@@H]1CCC(=O)N(CC[C@H](Oc2ccccc2)c2ccccc2)CC1)OCc1ccccc1	none
Cc1cc(N/N=C/c2cccc(F)c2)nc(NCc2ccccc2)n1	MEKK2wt PB1 HTS 140.0 | MEKK2wt confirm inactive | MEKK2mut-MEK5 inactive | MEKK3-MEK5 inh inactive
Cn1cccc1C(NC(=O)c1ccccc1)C(Cl)(Cl)Cl (configuration not stated)	none
COc1ccc(C(=O)Oc2ccc(N(C)S(=O)(=O)c3ccccc3)cc2)cc1[N+](=O)[O-]	none
CCCCN(CC)CCCNC(=S)Nc1ccc2nc3n(c(=O)c2c1)CCCCC3	none
CC(=O)NCc1nnc2c3ccccc3c(-c3ccccc3)nn12	none
COCC(=O)O[C@]1(CCN(C)CCCc2nc3ccccc3[nH]2)CCc2cc(F)ccc2[C@@H]1C(C)C	MEKK2wt PB1 HTS 172.0 | MEKK2wt confirm inactive | MEKK2mut-MEK5 inactive | MEKK3-MEK5 inh inactive
Cc1c(Nc2cc(N3CCOCC3)c3nonc3c2[N+](=O)[O-])c(=O)n(-c2ccccc2)n1C	none (no result: B2AR ag)
CCN(CCCNC(=O)c1cc2c(-c3cccc(OC)c3)nn(C)c2s1)Cc1ccccc1	MEKK2 mut-MEK5 31.0, MEKK2wt PB1 HTS 149.0 | MEKK2wt confirm inactive | MEKK2mut-MEK5 inactive | MEKK3-MEK5 inh inactive
COc1ccc(-c2ccc3c(c2)C2CC3CCN2S(=O)(=O)c2ccccc2C)cc1 (configuration not stated)	none (no result: MEKK3 PB1 HTS, MEKK2 mut-MEK5, MEKK2wt PB1 HTS, GRK2 aptamer HTS)
CCC(C)NC(=O)CCC(=O)Nc1ccc2nc(N3CC(C)CC(C)C3)cc(C)c2c1 (configuration not stated)	MEKK2 mut-MEK5 90, MEKK2wt PB1 HTS 9.0 | MEKK2wt confirm inactive | MEKK2mut-MEK5 inactive | MEKK3-MEK5 inh inactive
COc1cccc(-c2ccc(NC(=O)C3CCCN(Cc4cnn(C)c4)C3)cc2)c1 (configuration not stated)	none
O=C(Nc1c(C(=O)C2CC2)oc2ccccc12)c1ccc(Cl)cc1	MEKK3 PB1 HTS 145.0 | MEKK2wt confirm inactive | MEKK2mut-MEK5 inactive | MEKK3-MEK5 inh inactive
CCOC(=O)COc1ccc2nsnc2c1	none
CCOC(=O)N1CCN(S(=O)(=O)c2ccc(C(=O)N(CCN(C)C)c3nc4c(C)cccc4s3)cc2)CC1	none
CCCCNc1cc(F)nc(N)n1	none
COc1ccc(OC)c(/C=N/NC(=O)CCc2ccc(O)c(O)c2)c1	MEKK3 PB1 HTS 136 | MEKK2wt confirm inactive | MEKK2mut-MEK5 inactive | MEKK3-MEK5 inh inactive
Cc1onc(-c2c(Cl)cccc2Cl)c1NC(=O)NN(C)C	none
Cc1ccccc1OCc1n[nH]c(=S)n1-c1cccc(Cl)c1	MEKK2 mut-MEK5 24 | MEKK2wt confirm inactive | MEKK2mut-MEK5 inactive | MEKK3-MEK5 inh inactive
O=C(Nc1cccc(Cl)c1)c1ccncc1	none
O=C(NCCOc1ccccc1Cl)c1cccc2c1C(=O)c1ccc(Cl)cc1S2(=O)=O	none (no result: MEKK3 PB1 HTS, MEKK2 mut-MEK5, MEKK2wt PB1 HTS)
CSc1nnc(-c2ccco2)n1-c1ccccc1	MEKK3 PB1 HTS 123 | MEKK2wt confirm inactive | MEKK2mut-MEK5 inactive | MEKK3-MEK5 inh inactive
O=C(COC(=O)c1ccccc1O)Nc1cccc2ccccc12	none (no result: MEKK3 PB1 HTS, MEKK2 mut-MEK5, MEKK2wt PB1 HTS)
COc1ccc(NC(=S)Nc2nc(CC(=O)Nc3ccccc3OC)cs2)cc1	none
CCCCOC(=O)c1ccc(NC(=O)C(=O)NCc2ccco2)cc1	MEKK3 PB1 HTS 136.0 | MEKK2wt confirm inactive | MEKK2mut-MEK5 inactive | MEKK3-MEK5 inh inactive
COc1ccc(S(=O)(=O)N(c2onc(C)c2Cl)S(=O)(=O)c2ccc(OC)c(OC)c2)cc1OC	MEKK3 PB1 HTS 131.0 | MEKK2wt confirm inactive | MEKK2mut-MEK5 inactive | MEKK3-MEK5 inh inactive
O=C(NNC(=O)c1ccco1)c1csc(N2CCOCC2)n1	none (no result: MEKK3 PB1 HTS, MEKK2 mut-MEK5, MEKK2wt PB1 HTS)
NC(N)=N/N=C/c1ccc(OS(=O)(=O)c2ccccc2)cc1	MEKK2wt PB1 HTS 146.0 | MEKK2wt confirm inactive | MEKK2mut-MEK5 inactive | MEKK3-MEK5 inh inactive
COc1ccc(CC(=O)N2CCCC(CNC(=O)c3ccccc3Cl)C2)cc1 (configuration not stated)	MEKK3 PB1 HTS 47.0[inhibitor] | MEKK2wt confirm inactive | MEKK2mut-MEK5 inactive | MEKK3-MEK5 inh inactive
CC1(C(=O)N/N=C/c2ccc([N+](=O)[O-])o2)CC1(Br)Br (configuration not stated)	MEKK3 PB1 HTS 132 | MEKK2wt confirm inactive | MEKK2mut-MEK5 inactive | MEKK3-MEK5 inh inactive
COCCCNCC(O)COc1cccc2[nH]c(C)cc12 (configuration not stated)	none
Cc1cc(N2CCCCC2)nc(SCc2ccc(C#N)cc2)n1	MEKK3 PB1 HTS 122.0 | MEKK2wt confirm inactive | MEKK2mut-MEK5 inactive | MEKK3-MEK5 inh inactive
Cc1ccccc1OCCNC(=O)CNC(=O)c1ccccc1O	MEKK3 PB1 HTS 79[inhibitor] | MEKK2wt confirm inactive | MEKK2mut-MEK5 inactive | MEKK3-MEK5 inh inactive
O=[N+]([O-])c1ccccc1S(=O)(=O)N1CCN(S(=O)(=O)c2ccc3c(c2)OCCO3)CC1	none (no result: MEKK3 PB1 HTS, MEKK2 mut-MEK5, MEKK2wt PB1 HTS)
Cc1cc(OCC(=O)NC2CCCCC2)ccc1Cl	MEKK3 PB1 HTS 147.0 | MEKK2wt confirm inactive | MEKK2mut-MEK5 inactive | MEKK3-MEK5 inh inactive
